GC-B act = human GC-B receptor activators, primary screen, HEK293 GC-B cells, cGMP TR-FRET, EC30 CNP; activation, % at 10 µM; Atrial natriuretic peptide receptor 2 (Homo sapiens), P20594; 0% at EC30 CNP, 100% saturating CNP; 0.11% of 370,000 active; AID 1920062, 2024;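 active = activation at 10 µM reaching about 35% in either raw or pattern-adjusted values, limit read from the data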
DYRK1A inh = rat Dyrk1A kinase inhibitors, primary screen, biochemical, single point, plate reader; 0.43% of 310,000 active; inhibition, % at 12.5 µM; Dual specificity tyrosine-phosphorylation-regulated kinase 1A (Rattus norvegicus), Q63470; AID 504441, 2011; ADP-Glo luminescence, NFATc1 peptide; in the data active = inhibition above about 50%
HSF1 inhib = HSF1 inhibitors in luciferase reporter cells, primary screen, cell-based, NIH3T3, luminescence. activity change, negative = inhibition, % at 7.5 µM (by protocol). NIH3T3-HGL HSE-luciferase, MG132-induced, luminescence 8 h; active compounds read low. 0.77% of 300,000 active;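 active = more than half of replicate wells show activity change below -50%, luminescence cut by over half; inconclusive = some wells, but at most half, below -50%; inactive = no replicate well below -50%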;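 note: luciferase reports HSF-1 transcriptional activity via heat shock element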
GC-A act = GC-A stimulated cGMP production enhancers – HEK293 GC-A cells, cGMP TR-FRET, EC30 ANP, primary screen; Atrial natriuretic peptide receptor 1 (Homo sapiens), P16066; 0% at EC30 ANP, 100% saturating ANP; activation, % at 10 µM; 0.14% of 370,000 active; in the data active = activation above about 40%
aDG glyco act = activators of alpha-DG glycosylation, primary screen, uHTS, Pro5-aDG cells, AlphaScreen; activation, % at 10 µM; alpha-DG glycosylation AlphaScreen (IIH6); 0% Pro5, 100% B10-LARGE cell signal; 0.22% of 360,000 active; AID 624168, 2012;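 active = activation of at least 8% versus controls, or a plate z-score of at least 8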;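 note: Pro5 are CHO cells carrying HIG-tagged alpha-DG that lacks glycosylation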
HSF-1 act = HSF-1 activators, primary screen, NIH3T3-HGL cells, MG132 stress, luminescence, single point. 1.7% of 300,000 active. NIH3T3-HGL HSF-1 luciferase reporter, 8 h; 100% = twice DMSO control signal. activation, % at 9 µM;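 active = mean replicate activation of at least 50% with a set share of replicates each reaching 50%; inconclusive = only one of those two conditions met; inactive = mean below 50% and too few replicates reaching it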
Of the large screens only hits and unclear results are named; the others gave an inactive call. Most compounds without a hit are left out; they make up all but 2.5% or so of the library.

CSC(=NC#N)N1CCN(c2c(C)cccc2C)CC1	none
O=C(NC1CC1)c1scc2c1OCCO2	none
O=S(=O)(c1ccccc1)N1CCN(Cc2c(O)ccc3ccccc23)CC1	none (no result: HSF1 inhib, HSF-1 act)
Cn1c(SCc2ccccn2)nnc1-c1ccncc1	none
COc1cc2c(cc1OC)C(C)N(CC(=O)Nc1ccc(C)c(S(=O)(=O)N3CCOCC3)c1)CC2 (stereo unspecified)	none (no result: DYRK1A inh)
CNC(=O)C(C)N1c2cccc3cccc(c23)S1(=O)=O (stereo unspecified)	none
COc1ccc(C(=O)Nc2cccc3nc(C)ccc23)c(OC)c1	none
Cc1cccc(-n2ncc3c(NCc4ccc5c(c4)OCO5)ncnc32)c1	none
O=C1C2C(c3ccccc3)CC=CC2[C@H](c2ccc3ccccc3c2)N1Cc1ccccc1 (stereo partly specified)	none
O=C(NCC1CCOCC1)c1ccc2nc(Cc3cccc(Cl)c3)oc2c1	HSF-1 act 54
O=[N+]([O-])c1cccc(-c2nc(-c3ccccn3)no2)c1	HSF-1 act 54
CC1(C)Cc2c(c(N3CCOCC3)nc3sc4c(NCc5ccco5)nnnc4c23)CS1	GC-B act 48, GC-A act 55
Cc1ccc(N=Nc2ccc(O)cc2)c(Br)c1	HSF-1 act 61
CC(C)(C)c1ccc(C2CC2C(=O)N/N=C\c2ccc[nH]2)cc1 (stereo unspecified)	aDG glyco act 9.1
O=C(CCN1N=C(c2ccccc2)CCC1=O)NC1CCCCC1	none (no result: DYRK1A inh, HSF1 inhib, HSF-1 act)
CN(C)c1ccc(C(=O)/C=C/c2cccnc2)cc1	HSF-1 act 52.2
Cn1ccnc1SCc1nc2c(cnn2-c2ccccc2)c(=O)[nH]1	none
Cc1cc(C(=O)N2CCc3c([nH]c4ccccc34)C2c2cccc(Cl)c2)nn1C (stereo unspecified)	none
COc1ccc(C2=NN(C(=O)CCC(=O)O)C(c3cccs3)C2)cc1 (stereo unspecified)	none
CN1CCN(C(=O)/C(=C/c2cccnc2)NC(=O)c2cccc(Br)c2)CC1	HSF-1 act 72
O=C(CN1CCN(c2ccccc2F)CC1)c1ccc(O)c(O)c1	none
N#CC1(NC(=O)CN2C(=O)NC(Cc3c[nH]c4ccccc34)C2=O)CCCCC1 (stereo unspecified)	none (no result: HSF1 inhib, HSF-1 act)
N#CC1=C(N)Oc2c(O)cc3ccccc3c2C1c1ccsc1 (stereo unspecified)	HSF-1 act 71
Cc1ccc(C2(CCNCc3ccco3)CCOC(C(C)C)C2)cc1 (stereo unspecified)	none
COC(=O)c1ccc(CNC(=O)COC(=O)COc2ccc(OC)cc2)cc1	HSF1 inhib -68 (no result: DYRK1A inh)
CC1(C)Cc2c(cnn2-c2ccccc2)C(NC(=O)c2ccc[n+]([O-])c2)C1 (stereo unspecified)	none
CCCN1CCN(C(=O)Cn2cnc3ccc(S(=O)(=O)N4CCC(C)CC4)cc3c2=O)CC1	none
CCc1cc(C(c2ccc(F)cc2)N2CCOCC2)c(NC(=O)c2ccccc2)s1 (stereo unspecified)	HSF-1 act 63
CCc1c(C)nc(SCC(=O)Nc2cccc(Br)c2)[nH]c1=O	HSF-1 act 57
Nc1c(C(=O)NC2CCCC2)sc2nc(-c3cccs3)ccc12	HSF-1 act 55.7
CN(C)c1ccc(NC(=O)/C=C/c2ccccc2Cl)cc1	HSF-1 act 54.1
C[C@@H]1O[C@@H](Oc2c(-c3ccc(O)c(O)c3)oc3cc(O)cc(O)c3c2=O)[C@H](O)[C@H](O)[C@H]1O	none (no result: HSF1 inhib, HSF-1 act)
CC(C)Oc1ccc(C(=O)O)cc1	HSF1 inhib -89
O=C(NCc1ccc2c(c1)OCO2)c1ccco1	none
COC(=O)c1cc(=O)n(-c2ccc(F)cc2)c(=Nc2ccc(F)cc2)s1	HSF-1 act 57
Nc1nc2ccccc2cc1-c1cccs1	HSF-1 act 53
COC(=O)c1cc(/C=C/c2ccccc2)[nH]n1	none

Screening data (PubChem BioAssay)
